Compounds with a hit are over-represented: about 3.5% of the library has one in this group of screens.
MITF inh: human MITF inhibition, primary screen | O75030 | AlphaScreen MITF homodimerization, bead proximity signal | inhibition, % at 2.6 µM | actives 0.91% (n = 650,000); in the data active = inhibition above about 50%;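 note: 0% = vehicle wells with protein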
FBW7 act: human FBW7 E3 ligase activation, primary screen; AlphaScreen FBW7–phospho-cyclin E peptide binding, activator screen; actives 0.13% (n = 650,000); Q969H0; normalized activity (activation), % at 26.1 µM; in the data active = normalized activity above about 1.9%;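 note: purified mutant Fbw7 with reduced substrate affinity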
TEAD-YAP inh: TEAD-YAP interaction inhibition; inhibition, % at 9.12 µM; HEK-TIYL cells, TEAD-Gal4/YAP UAS-luciferase luminescence; actives 1.4% (n = 640,000); AID 1259422; in the data active = inhibition above about 32%;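 note: 0% = median of test compound wells and 100% = reference inhibitor wells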
GPR151 ag: activators of human GPR151. PathHunter beta-arrestin GPR151 cells, luminescence. actives 1% (n = 650,000). activation, % at 11.2 µM. AID 1508602; in the data active = activation above about 4.9%;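 note: 0% = median of compound wells and 100% = cells with positive control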
Target sequence (Q8TDV0 whole entry, looked up): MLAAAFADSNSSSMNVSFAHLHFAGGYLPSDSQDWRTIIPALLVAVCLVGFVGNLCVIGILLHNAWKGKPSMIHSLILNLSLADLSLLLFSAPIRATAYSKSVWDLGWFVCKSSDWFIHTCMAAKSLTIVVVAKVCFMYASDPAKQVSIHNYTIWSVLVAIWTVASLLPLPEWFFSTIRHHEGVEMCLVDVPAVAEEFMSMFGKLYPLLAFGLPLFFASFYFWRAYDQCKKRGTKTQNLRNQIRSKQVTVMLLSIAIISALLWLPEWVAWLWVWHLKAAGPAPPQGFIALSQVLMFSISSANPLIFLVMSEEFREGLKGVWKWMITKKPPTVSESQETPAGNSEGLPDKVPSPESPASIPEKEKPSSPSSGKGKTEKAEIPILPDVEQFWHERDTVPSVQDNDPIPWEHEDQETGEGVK
An asterisk follows results filed as active; . = no result given.

SMILES	MITF inh	FBW7 act	TEAD-YAP inh	GPR151 ag
CCCC(=O)Nc1nnc(SCC(=O)Nc2ccccc2-c2ccccc2)s1	1.0	0.0	16.4	-0.7
CCOC(=O)C1=C(C)NC(SCC(N)=O)=C(C#N)C1c1cccc([N+](=O)[O-])c1 (stereo not drawn)	4.7	0.0	48.9*	0.0
Cc1ccc(/C=C/c2cc(=O)n3ccsc3n2)cc1	-8.0	0.0	48.6*	-1.8
c1c2c(cc3sc(N4CCOCC4)nc13)OCCO2	15.4	-0.1	69.3*	-5.6
COc1cccc(-n2c(-c3ccc(F)cc3)n[nH]c2=S)c1	-19.1	-0.2	-15.7	-0.5
COC(=O)c1sc2nc3c(c(-c4cccs4)c2c1N)CCC3	-4.1	0.6	1.9	0.8
CCC(C)c1ccc(OCCCNCCO)cc1 (stereo not drawn)	21.5	0.1	40.2*	-1.9
O=C(Cc1ccccn1)N1CCc2c([nH]c3ccccc23)C1c1ccccn1 (stereo not drawn)	-5.7	0.0	6.8	2.2
CCC(=O)Nc1cnc(NC(=O)c2ccc(Cl)cc2)cc1C	7.9	0.0	-13.1	-0.4
O=C(COC(=O)c1ccc([N+](=O)[O-])o1)NC(=O)Nc1ccc2c(c1)OCCO2	-2.9	0.0	37.4*	-0.1
CCOC(=O)c1c(C)c(C(=O)Nc2ccc(OC)cc2)c(C)n1CC	4.3	0.0	47.3*	0.8
CC(C)(C)n1nnnc1CN1CCN(Cc2ccccc2)CC1	11.0	0.1	-1.1	-0.2
Cc1cccc(-c2nccc(NCCCN3CCOCC3)n2)c1	-7.2	-0.1	2.6	-1.2
COc1ccc(C(=O)OCc2c(C)noc2C)cc1[N+](=O)[O-]	2.7	0.0	5.1	-0.5
CCc1ccc(C2=CC(c3cccc(OC)c3OC)n3ncnc3N2)cc1 (stereo not drawn)	1.7	-0.1	-5.9	1.7
Cn1c(NC(=O)c2cccs2)c(-c2ccc3c(c2)OCO3)c(=O)c2ccccc21	15.8	0.9	-0.1	-1.3
OC1(c2ccccc2F)CCN(Cc2nnnn2Cc2ccccc2)CC1	-1.2	0.1	-1.1	0.6
CCOC(=O)c1c(NC(=O)/C=C/C(=O)O)sc(C)c1-c1ccc(Cl)cc1	9.7	-0.1	41.1*	0.1
CCS(=O)(=O)c1ncc(Cl)c(C(=O)Nc2ccc(C)c(C)c2)n1	-4.7	-0.2	35.2*	-1.8
COc1cc(C2C=C(c3cccs3)Nc3ncnn32)cc(OC)c1OC (stereo not drawn)	17.6	-0.1	65.2*	-1.3
Cc1ccc(NC(=O)CN2C(=O)N/C(=C/c3ccccc3OC(C)C)C2=O)cc1	12.3	0.2	1.1	0.4
Cc1ccccc1N(CC(=O)NC(C)(C)C)S(=O)(=O)c1ccccc1	16.9	0.2	1.3	-0.9
CC(=O)Nc1ccc(S(=O)(=O)NC(C(=O)O)c2ccccc2)cc1 (stereo not drawn)	12.7	0.6	-3.2	-1.1
COc1ccc(S(=O)(=O)N2CCN(CC(=O)c3ccc(O)c(O)c3)CC2)cc1	81.0*	-0.1	-1.6	-1.7
CN(CC1CCCO1)C1CCN(C(=O)Cn2c(=O)oc3ccccc32)CC1 (stereo not drawn)	3.4	0.1	10.5	-0.7
SMILES	MITF inh	FBW7 act	TEAD-YAP inh	GPR151 ag
CC(=O)c1cccc(-c2nc(NC3CCN(Cc4ccccc4)CC3)c3ncn(C(C)C)c3n2)c1	-2.5	-0.1	73.2*	0.6
COc1cccc(Cn2c(-c3nonc3N)nc3ccccc32)c1	9.9	0.1	38.0*	0.4
CC(=O)Nc1ccc(Nc2nc(Nc3nc4ccccc4n3C)nc3c2ncn3-c2ccccc2)cc1	-1.0	-0.1	32.2*	1.3
Cc1cccc(-n2nnnc2-c2ccc3ccccc3n2)c1	3.3	-0.1	-7.5	-2.2
COc1ccc(C2Oc3ccccc3C3=C2C(c2cccs2)n2ncnc2N3)cc1OC (stereo not drawn)	6.7	0.0	52.0*	0.2
Cc1cncc(NC(=O)c2cc(N3CCOCC3)cc(-n3cc(NC(=O)Cc4ccccc4)cn3)c2)c1	17.3	0.1	39.9*	-0.4
CN(C)S(=O)(=O)Nc1ccc(OCc2ccccc2)cc1	12.0	1.9*	-23.2	-1.4
CCCNC(=O)C/C(C)=N/NC(=O)c1ccc(OC)c(OC)c1	-11.3	0.1	33.6*	-0.5
c1cc(-c2ccnc(Nc3ccc(-n4cnc(N5CCOCC5)n4)cc3)n2)cc(N2CCOCC2)c1	-6.6	0.2	43.0*	0.9
CC(C)n1cnc2c(NCc3nc4ccccc4[nH]3)nc(Nc3cccc(N(C)C)c3)nc21	14.1	0.2	42.5*	1.9
COc1cc(Nc2nccn3c(-c4cccc(C(C)=O)c4)cnc23)cc(OC)c1OC	19.9	0.7	54.2*	-0.1
CCOC(=O)c1[nH]c(C)c(C(=O)Nc2cccc(Cl)c2)c1C	-22.5	0.1	46.0*	0.3
COC(=O)C1=C(C)NC(=O)NC1c1cc([N+](=O)[O-])cc(Br)c1O (stereo not drawn)	25.6	1.0	0.8	-1.1
CCOc1ccc2[nH]c(=O)c(CN(CCOC)C(=O)Nc3ccc(SC)cc3)cc2c1	1.9	-0.2	-35.7	-1.1
COc1cc2c(cc1OC)C(c1cc(Br)cs1)CC(=O)N2 (stereo not drawn)	7.1	-0.3	-20.7	1.4
O=C(c1cc(-c2cccc(O)c2)on1)N1CCCCC1	16.5	0.1	67.1*	-2.7
COc1ccc(CC(=O)Nc2ccc(-c3cn[nH]c3)cc2N2CCN(C)CC2)cc1	-1.5	0.6	-13.1	1.2
COc1ccc(NC(=O)Cc2ccccc2[N+](=O)[O-])cc1Cl	-8.0	-0.1	-32.3	1.5
Cc1cccc(N=C2NC(=O)/C(=C\c3ccc(N(C)C)cc3)S2)c1	6.4	0.6	41.9*	-0.5
COCCCn1c(=O)[nH]c2ncc(-c3cnc(OC)nc3)nc21	15.2	2.2*	-3.1	-1.0
O=C1N[C@@H](Cc2ccccc2)C(=O)N2C[C@@H](NCc3ccc(Cl)s3)C[C@@H]12	7.9	0.1	6.5	0.5
O=C1NC(=S)N/C1=C/c1ccc2c(c1)OCO2	15.0	0.0	36.0*	1.3
COc1ccc(-c2noc(CN3CCCN(c4ccc(F)cc4)CC3)n2)c(OC)c1OC	5.8	-0.1	-15.8	0.4
O=c1c(CN2CCN(Cc3ccc4c(c3)OCO4)CC2)coc2ccccc12	42.5	-0.2	57.1*	-0.7
Cc1cc(C(=O)Nc2ccc3c(c2)OCCO3)cs1	9.8	0.0	40.7*	-4.6
SMILES	MITF inh	FBW7 act	TEAD-YAP inh	GPR151 ag
COc1ccc(CC(=O)Nc2cc(Nc3ccccc3-c3ncn[nH]3)ccn2)cc1	7.3	0.6	12.8	-1.0
CCN1C(=O)N[C@H](c2ccc(Br)cc2)C(C(=O)OC)=C1C	18.7	0.0	.	0.0
CC(=O)N1CCc2cc(Br)cc(S(=O)(=O)NC3CCCC3)c21	7.7	0.0	3.2	0.7
CC(C)CN1C(=S)SC(C)(C)C1n1oc(=O)n(-c2cccc(Cl)c2)c1=O (stereo not drawn)	5.2	0.8	-1.5	-0.9
Cc1c(N=CN(C)C)cc([N+](=O)[O-])cc1[N+](=O)[O-]	0.3	-0.1	12.9	-0.5
COC(=O)COc1cccc2c1ccc1c3c(c(=O)oc12)CCCC3	6.4	0.1	-0.4	-0.3
